From PubChem BioAssay AID1159580 (chemical genetic matrix, 2015)
Screen size: about 5,500 compounds; about 2,000 (36%) were called active. About 18% were inconclusive and are not listed. Cut-off read from the data, not from the text of the source: active = normalized growth mostly below about 0.91 (no sharp cut-off); inconclusive = no clear call, values can overlap the other calls; inactive = mostly above about 0.92. Some of the results follow.

Assay: chemical genetic growth profiling, strain panel (AID 1159580);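 note: tested at 20 µM; growth read once vehicle control cultures reached saturation at 30 °C; 1 = growth at the plate median or of vehicle wells; lower values mean less growth of the strain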
Details: S. cerevisiae deletion strains, growth OD
[1] = locus YAL013W, strain DEP1, stronger effect = lower value
[2] = locus YBR229C, strain ROT2, stronger effect = lower value
[3] = locus YDL101C, strain DUN1, stronger effect = lower value
[4] = locus YDR150W, strain NUM1, stronger effect = lower value
[5] = locus YEL061C, strain CIN8, stronger effect = lower value
[6] = locus YGR078C, strain PAC10, stronger effect = lower value
[7] = locus YHR030C, strain SLT2, stronger effect = lower value
[8] = locus YHR087W, strain rtc3, stronger effect = lower value
[9] = locus YJL187C, strain SWE1, stronger effect = lower value
[10] = locus YJR043C, strain POL32, stronger effect = lower value
[11] = locus YJR075W, strain HOC1, stronger effect = lower value
[12] = locus YKL190W, strain CNB1, stronger effect = lower value
[13] = locus YLR039C, strain RIC1, stronger effect = lower value
[14] = locus YLR058C, strain SHM2 (second series), stronger effect = lower value
[15] = locus YLR085C, strain ARP6, stronger effect = lower value
[16] = locus YLR262C, strain YPT6, stronger effect = lower value
[17] = locus YML094W, strain GIM5, stronger effect = lower value
[18] = locus YMR219W, strain ESC1, stronger effect = lower value
[19] = locus YMR263W, strain SAP30, stronger effect = lower value
[20] = locus YNL153C, strain GIM3, stronger effect = lower value
[21] = locus YNL298W, strain CLA4 (second series), stronger effect = lower value
[22] = locus YNL322C, strain KRE1, stronger effect = lower value
[23] = locus YNR030W, strain Alg12, stronger effect = lower value
[24] = locus YOL006C, strain TOP1, stronger effect = lower value
[25] = locus YPL055C, strain LGE1, stronger effect = lower value
[26] = locus YPL241C, strain CIN2, stronger effect = lower value
[27] = locus YPR135W, strain CTF4, stronger effect = lower value
[28] = locus YCL061C, strain MRC1, stronger effect = lower value

Measured: normalized growth

CCOC(=O)c1ccc2oc3ccc(O)cc3c(=O)c2c1
inactive: [1] 0.948 | [2] 0.982 | [3] 0.982 | locus YDL134C, strain PPH21, stronger effect = lower value 1 | [4] 0.973 | [5] 0.97 | [6] 1 | [7] 0.826 | [8] 0.937 | [9] 0.956 | [10] 0.977 | [11] 1.01 | [12] 0.979 | [13] 1 | [14] 0.988 | [15] 0.864 | [16] 0.99 | [17] 0.913 | [18] 1 | [19] 0.949 | locus YMR307W, strain GAS1, stronger effect = lower value 0.814 | [20] 0.973 | [21] 0.956 | [22] 1.01 | [23] 0.939 | [24] 0.945 | [25] 0.88 | [26] 0.908 | [27] 0.872

O=C(O)c1coc2ccccc2c1=O
inactive: [1] 1 | [2] 0.99 | [3] 0.973 | [4] 0.908 | [5] 1.02 | [6] 0.995 | locus YGR229C, strain SMI1, stronger effect = lower value 0.999 | [7] 0.867 | [8] 0.96 | [9] 0.992 | [10] 1 | [11] 0.897 | [12] 1.01 | [14] 0.995 | [15] 0.853 | [17] 0.96 | [18] 0.964 | [19] 0.978 | [20] 0.982 | [21] 1 | [22] 0.994 | [23] 0.888 | [24] 0.852 | [25] 0.906 | [27] 0.892
active: [28] 0.906 | [13] 0.665 | [16] 0.764 | [26] 0.833

O=c1c2ccccc2oc2ccccc12
inactive: locus YAL021C, strain ccr4, stronger effect = lower value 0.938 | locus YAL026C, strain drs2, stronger effect = lower value 0.912 | locus YAL030W, strain snc1, stronger effect = lower value 0.948 | locus YBL061C, strain skt5, stronger effect = lower value 0.922 | locus YBR023C, strain chs3, stronger effect = lower value 0.916 | locus YBR171W, strain sec66, stronger effect = lower value 0.897 | locus YCL069W, strain vba3, stronger effect = lower value 0.961 | locus YCR088W, strain abp1, stronger effect = lower value 0.964 | locus YDL005C, strain med2, stronger effect = lower value 0.946 | locus YDL040C, strain nat1, stronger effect = lower value 0.946 | locus YDR001C, strain nth1, stronger effect = lower value 0.953 | locus YDR069C, strain doa4, stronger effect = lower value 0.927 | locus YDR159W, strain sac3, stronger effect = lower value 0.989 | locus YDR297W, strain sur2, stronger effect = lower value 0.945 | locus YDR334W, strain swr1, stronger effect = lower value 0.929 | locus YDR335W, strain msn5, stronger effect = lower value 0.946 | locus YEL037C, strain rad23, stronger effect = lower value 0.944 | locus YER015W, strain faa2, stronger effect = lower value 0.954 | locus YER016W, strain bim1, stronger effect = lower value 0.95 | locus YER111C, strain swi4, stronger effect = lower value 0.937 | locus YFR010W, strain ubp6, stronger effect = lower value 0.915 | locus YGL167C, strain pmr1, stronger effect = lower value 0.931 | locus YGL173C, strain kem1, stronger effect = lower value 0.907 | locus YGL227W, strain vid30, stronger effect = lower value 0.95 | locus YHR027C, strain rpn1, stronger effect = lower value 0.944 | locus YJL092W, strain hpr5, stronger effect = lower value 0.945 | locus YJL115W, strain asf1, stronger effect = lower value 0.953 | locus YJL129C, strain trk1, stronger effect = lower value 0.976 | locus YJL154C, strain vps35, stronger effect = lower value 0.964 | [9] 0.935 | locus YKR026C, strain gcn3, stronger effect = lower value 0.949 | locus YKR091W, strain srl3, stronger effect = lower value 0.956 | locus YLL026W, stronger effect = lower value 0.951 | locus YLL041C, strain sdh2, stronger effect = lower value 0.952 | locus YLR027C, strain aat2, stronger effect = lower value 0.932 | locus YLR113W, strain HOG1, stronger effect = lower value 0.941 | locus YLR258W, strain gsy2, stronger effect = lower value 0.916 | locus YLR342W, strain FKS1, stronger effect = lower value 0.963 | locus YLR357W, strain rsc2, stronger effect = lower value 1.06 | locus YLR370C, strain arc18, stronger effect = lower value 0.952 | locus YLR384C, strain iki3, stronger effect = lower value 0.921 | locus YML120C, strain ndi1, stronger effect = lower value 0.915 | locus YMR058W, strain fet3, stronger effect = lower value 0.918 | locus YMR125W, strain sto1, stronger effect = lower value 0.918 | locus YMR129W, stronger effect = lower value 0.946 | locus YMR205C, strain PFK2, stronger effect = lower value 0.913 | locus YMR231W, strain pep5, stronger effect = lower value 0.947 | locus YNL183C, strain NPR1, stronger effect = lower value 0.841 | locus YNL209W, strain ssb2, stronger effect = lower value 0.93 | locus YNL322C, strain KRE1 (second series), stronger effect = lower value 0.965 | locus YNR049C, strain mso1, stronger effect = lower value 0.961 | locus YOR070C, strain gyp1, stronger effect = lower value 0.934 | locus YOR080W, strain dia2, stronger effect = lower value 0.966 | locus YOR106W, strain vam3, stronger effect = lower value 0.88 | locus YOR265W, strain rbl2, stronger effect = lower value 0.936 | locus YPL240C, strain hsp82, stronger effect = lower value 0.969 | locus YPL256C, strain CLN2, stronger effect = lower value 0.876
active: locus YBR009C, strain hhf1, stronger effect = lower value 0.854 | locus YBR231C, strain swc5, stronger effect = lower value 0.858 | locus YBR279W, strain paf1, stronger effect = lower value 0.922 | locus YCL011C, strain gbp2, stronger effect = lower value 0.907 | locus YCL016C, strain dcc1, stronger effect = lower value 0.869 | [28] 0.917 | locus YDR137W, strain rgp1, stronger effect = lower value 0.794 | locus YDR195W, strain ref2 1.33 [resistant] | locus YDR392W, strain spt3, stronger effect = lower value 0.495 | locus YEL003W, strain gim4, stronger effect = lower value 0.906 | locus YEL061C, strain CIN8 (second series), stronger effect = lower value 0.879 | locus YER155C, strain BEM2 (second series), stronger effect = lower value 0.386 | locus YGL240W, strain doc1, stronger effect = lower value 0.84 | locus YGL253W, strain hxk2, stronger effect = lower value 0.859 | locus YHR013C, strain ard1, stronger effect = lower value 0.738 | [7] 0.813 | locus YHR079C, strain IRE1, stronger effect = lower value 0.822 | locus YHR142W, strain chs7, stronger effect = lower value 0.766 | locus YJL095W, strain BCK1 (second series), stronger effect = lower value 0.853 | locus YJL095W, strain BCK1, stronger effect = lower value 0.857 | locus YJL164C, strain tpk1, stronger effect = lower value 0.891 | locus YJL166W, strain qcr8, stronger effect = lower value 0.879 | locus YJR066W, strain TOR1, stronger effect = lower value 0.8 | locus YKL160W, strain elf1, stronger effect = lower value 0.879 | locus YLL001W, strain dnm1, stronger effect = lower value 0.884 | locus YLR221C, strain rsa3, stronger effect = lower value 0.87 | locus YLR262C, strain YPT6 (second series), stronger effect = lower value 0.769 | locus YLR320W, strain mms22, stronger effect = lower value 0.697 | locus YNL071W, strain lat1, stronger effect = lower value 0.737 | locus YNL248C, strain rpa49, stronger effect = lower value 0.511 | locus YOR001W, strain rrp6, stronger effect = lower value 0.88 | locus YOR083W, strain WHI5, stronger effect = lower value 0.814 | locus YOR231W, strain MKK1, stronger effect = lower value 0.836 | locus YOR270C, strain vph1, stronger effect = lower value 0.611 | locus YOR290C, strain snf2, stronger effect = lower value 0.792 | locus YPL051W, strain arl3, stronger effect = lower value 0.859 | locus YPL078C, strain atp4, stronger effect = lower value 0.842 | locus YPL106C, strain sse1, stronger effect = lower value 0.759
